The source of these data is PubChem BioAssay (NCI).

Among the test systems are HT29 colon; SNB-19 CNS; U251 CNS; PC-3 prostate; SK-MEL-5 melanoma; UACC-62 melanoma; LOX IMVI melanoma; SK-MEL-28 melanoma; SK-MEL-2 melanoma; EKVX NSCLC; SN12C renal; UO-31 renal; TK-10 renal; ACHN renal; CAKI-1 renal; A498 renal; CCRF-CEM leukemia; MOLT-4 leukemia.
What all share (assay): NCI-60 one-dose screen, 48 h (100 = growth as untreated, 0 = no growth, -100 = all killed)
What all share (details): 10 µM unless noted

The panel holds about 83,000 compounds, 20% with a hit somewhere; the sample as a whole holds those more often.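 Plates (96-well) were seeded with cells, treated with compound at one concentration, and incubated for 48 hours before percent growth was determined.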 A number with no mark means an inactive call. The source made the active and inactive calls. The calls were made as follows: active = growth percent below 10; inactive = the rest.

On to `CCCCCCCCC(C)OC(=O)c1nn(C(C)=O)c2ccccc12` (stereo not given), for which the growth was 103% in the test on HT29 colon; 107% with SNB-19 CNS; 94.7% with U251 CNS; 95.7% in the test with PC-3 prostate; 97.7% in the test on SK-MEL-5 melanoma; 92.3% in the test with UACC-62 melanoma. The growth in the test with LOX IMVI melanoma is 103%; with SK-MEL-28 melanoma, 116%; with SK-MEL-2 melanoma it was 97.7%; in the test with EKVX NSCLC, 92.2%; with SN12C renal, 102%; in the test on UO-31 renal, 83.1%. Moreover, the growth in the test with TK-10 renal was 93.2%; in the test with ACHN renal, 107%; with CAKI-1 renal, 91.1%; with A498 renal it was 109%; in the test with CCRF-CEM leukemia, 100%; in the test on MOLT-4 leukemia, 109%.

Regarding `O=C(/C=C/c1ccccc1)c1cccc(O)c1`, the growth with HT29 colon was 32.3%; in the test on U251 CNS, 61.9%; in the test on PC-3 prostate it was 103%; in the test on SK-MEL-5 melanoma, 107%; with LOX IMVI melanoma, 81.7%; in the test on SK-MEL-28 melanoma, 104%. Also, the growth is 115% with SK-MEL-2 melanoma; 108% with EKVX NSCLC; 72.6% in the test with UO-31 renal; 109% with TK-10 renal; 93.6% with CAKI-1 renal; 114% in the test with A498 renal. Further, the growth in the test with MOLT-4 leukemia was 86.7%.

For `COc1ccc2c(c1)NC1=C(C(=O)OC1)C2c1cc(OC)c2c(c1)OCO2` (stereo not given), the growth in the test on SNB-19 CNS is 37.3%; in the test on U251 CNS, 21.1%; in the test with PC-3 prostate, 24.3%; in the test with SK-MEL-5 melanoma, -55.1% (active); in the test with UACC-62 melanoma, 50.8%; in the test on LOX IMVI melanoma, 19%. Besides, the growth with SK-MEL-28 melanoma is 66.9%; in the test on SK-MEL-2 melanoma it was 54.6%; in the test with EKVX NSCLC it was 52.2%; in the test with SN12C renal, 26.4%; in the test with UO-31 renal, 57.5%; with TK-10 renal, 58.3%. For the same compound, the growth in the test on CAKI-1 renal was 43.4%; with A498 renal it was 18.5%; in the test on CCRF-CEM leukemia, 10.1%; in the test with MOLT-4 leukemia, 11.6%.

As to `COc1cc(C(=O)/C=C/c2c(C)n([O-])c3ccc(C(F)(F)F)cc3[n+]2=O)cc(OC)c1OC`, the growth is 5.72% (active) in the test with HT29 colon; 90.9% in the test on SNB-19 CNS; 87.1% in the test on U251 CNS; 91.8% in the test with PC-3 prostate; 102% in the test with SK-MEL-5 melanoma; 91.4% in the test with UACC-62 melanoma. The growth with LOX IMVI melanoma is 88.4%; in the test with SK-MEL-28 melanoma, 98.8%; in the test on SK-MEL-2 melanoma, 95.5%; in the test with EKVX NSCLC it was 115%; in the test on SN12C renal it was 88.3%; with UO-31 renal, 47.1%. The growth is 42.4% with TK-10 renal; 53.6% in the test with ACHN renal; -11.9% (active) in the test on CAKI-1 renal; 115% in the test on A498 renal; 36.6% with CCRF-CEM leukemia; 65.4% in the test with MOLT-4 leukemia.

Regarding `O=C(Nc1ccncc1)C(=O)c1cn(S(=O)(=O)c2ccccc2F)c2ccccc12`, the growth is 7.48% (active) with HT29 colon; 60.6% with SNB-19 CNS; 30.7% in the test on U251 CNS; 40.1% in the test with PC-3 prostate; 13.5% with SK-MEL-5 melanoma; 32.3% with UACC-62 melanoma. Further, the growth is 37% in the test with LOX IMVI melanoma; 61.5% in the test on SK-MEL-28 melanoma; 49.2% with EKVX NSCLC; 33.8% in the test with SN12C renal; 52.9% in the test with UO-31 renal; 101% in the test with TK-10 renal. In addition, the growth in the test with ACHN renal was 56.8%; with CAKI-1 renal, 35.6%; in the test on A498 renal, 49.7%; with MOLT-4 leukemia, 39.1%.

For the compound `O=[N+]([O-])c1ccc(/C=C/C2(CCl)OCCO2)cc1`, the growth is 92.5% with HT29 colon; 95.6% in the test on SNB-19 CNS; 97.3% in the test with U251 CNS; 96.4% with PC-3 prostate; 89.8% with UACC-62 melanoma; 80.6% in the test with LOX IMVI melanoma. For the same compound, the growth in the test with SK-MEL-28 melanoma was 112%; in the test with SK-MEL-2 melanoma, 91.7%; in the test with SN12C renal, 102%; in the test on UO-31 renal it was 95.3%; in the test on TK-10 renal, 103%; in the test with ACHN renal, 116%. Moreover, the figures for the growth in the test with A498 renal, in the test with CCRF-CEM leukemia and with MOLT-4 leukemia were 113%, 62.4% and 45.8%, respectively.

For the compound `CN(C)CCOC(=O)Nc1ccccc1Cl`, the growth in the test on HT29 colon was 110%; in the test with SNB-19 CNS, 104%; in the test with U251 CNS, 108%; in the test on PC-3 prostate it was 93.5%; in the test on SK-MEL-5 melanoma, 104%; with UACC-62 melanoma, 110%. The growth in the test with LOX IMVI melanoma was 101%; in the test with SK-MEL-28 melanoma it was 115%; in the test with SK-MEL-2 melanoma it was 118%; in the test with EKVX NSCLC it was 115%; with SN12C renal it was 104%; in the test with UO-31 renal it was 86.6%. Also, the growth in the test on TK-10 renal was 106%; in the test with ACHN renal, 108%; in the test with CAKI-1 renal it was 97.7%; in the test on A498 renal, 112%; with CCRF-CEM leukemia, 93.4%; in the test on MOLT-4 leukemia, 99.2%.

Turning to `COc1cc(/C(C#N)=C/c2ccc3c(c2OC)OCO3)cc2c1OCO2`, the growth was 31.2% in the test with SNB-19 CNS; 18.9% in the test on U251 CNS; 40.8% in the test on PC-3 prostate; 36.9% in the test on SK-MEL-5 melanoma; 18.5% in the test with UACC-62 melanoma; 24.2% in the test with LOX IMVI melanoma. Further, the growth was 45.7% with SK-MEL-28 melanoma; 45.9% in the test on EKVX NSCLC; 36.6% in the test with SN12C renal; 41.7% in the test with UO-31 renal; 54.3% in the test with TK-10 renal; 51.6% in the test on ACHN renal. The growth was 42.9% in the test with CAKI-1 renal, 8.92% (active) with A498 renal and 50.6% in the test with MOLT-4 leukemia.

For the compound `OB(O)c1cccc(-c2nc3ccc4[nH]ncc4c3c3c2CCCC3)c1F`, the growth was 58.3% in the test on SNB-19 CNS; 50.6% in the test on U251 CNS; 55.5% in the test with PC-3 prostate; 79.5% with SK-MEL-5 melanoma; 27.4% in the test with UACC-62 melanoma; 26.3% in the test with LOX IMVI melanoma. The growth in the test with SK-MEL-28 melanoma was 92.5%; in the test with SK-MEL-2 melanoma, 57.1%; in the test on EKVX NSCLC it was 50.2%; in the test on SN12C renal, 47.7%; with UO-31 renal it was 27%; in the test on TK-10 renal, 18.3%. Further, the growth in the test on ACHN renal was 32.2%; in the test with A498 renal, 12.7%; in the test with CCRF-CEM leukemia, 29.7%; with MOLT-4 leukemia, 52%.

On to `Clc1ccccc1-c1nc2ccccc2[nH]1`, for which the growth in the test on HT29 colon is 103%; with SNB-19 CNS, 90%; with PC-3 prostate it was 94.4%; in the test on SK-MEL-5 melanoma, 102%; in the test on UACC-62 melanoma, 98.2%; in the test on SK-MEL-28 melanoma it was 113%. Besides, the growth was 116% in the test on SK-MEL-2 melanoma; 90.3% with EKVX NSCLC; 116% in the test on SN12C renal; 95.1% in the test with UO-31 renal; 121% in the test on TK-10 renal; 77.5% with CAKI-1 renal. Besides, the growth was 110% in the test on A498 renal, 91% in the test with CCRF-CEM leukemia and 110% with MOLT-4 leukemia.
